Screening results as filed in PubChem.
Sm TGR inh – blocks Schistosoma mansoni thioredoxin glutathione reductase; AID 485364; purified TGR, DTNB reduction, TNB absorbance 405 nm; Q962Y6; Potency, µM (doses to about 114 µM), for the others: top-dose activity change, negative = inhibition, hits mostly inhibitors; actives 3% (n = 360,000); active = well fitted inhibition curve with a large enough effect; inconclusive = small, poorly fitted or top-dose-only effect; inactive = no such curve, though single readings can be large or run the other way; also: potency is read from the fitted curve at half-maximal effect; % is scaled to controls: 0 for no effect and ±100 for the full control effect; nearly all actives have a fitted effect of over 60% in size
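Kinetic colorimetric format: TGR-catalysed, NADPH-driven DTNB reduction monitored via TNB absorbance. Enzyme dispensed at 20 nM; compound exposure 15 min at room temperature before reaction start.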
FMDV antiviral – blocks foot and mouth disease virus; FMDV antiviral cell-based qHTS; actives 1.2% (n = 410,000); AID 1159524; Potency, µM (highest dose often 57.9 µM), without a hit: at the top dose activity change, negative = inhibition, usual class: inhibitors; calls by dose curve; tested in HEK293T cells; also: read-out not given here; potency is read from the fitted curve at half-maximal effect; % is scaled to controls: 0 for no effect and ±100 for the full control effect; nearly all actives have a fitted effect of over 45% in size
Shiga toxin inh – blocks Shiga toxin action in Vero cells; actives 9.2% (n = 290,000); Vero cells, Shiga toxin protein synthesis inhibition reporter; inhibition, % at 38.7 µM; in the data active = inhibition mostly above about 28%, no sharp cut-off; inactive = mostly below about 43%; also: 0% is about no effect
CHX counter – affects cycloheximide protein synthesis inhibition readout, counter-screen; cell reporter, cycloheximide protein synthesis inhibition counterscreen; max response, %; actives 12% (n = 300,000); in the data active = max response mostly above about 13%, no sharp cut-off; inactive = mostly below about 14%; also: read at 38.3 µM for the half of the compounds with a filed dose; 0% is about no effect
Starred values were filed as active, the others as inactive; ? = inconclusive; . = no result shown; + = active, no number. An excerpt weighted towards active compounds, which were near 12% of everything screened.

SMILES	Sm TGR inh	FMDV antiviral	Shiga toxin inh	CHX counter
CCC(=O)Nc1ccc2c(c1)ncn2C	.	3%	5	-2
O=C(CSc1nc2ccsc2c(=O)n1Cc1ccccc1)NCc1ccco1	-24%	-1%	+	47*
Cc1ccc(N2CCN(C(=O)N3CCOCC3)CC2)cc1C	-17%	6%	-2	-2
COc1cccc(/C=N/NC(=O)CN2CC(c3ccccc3)CC2=O)c1O (stereo not given)	-9%	24%	40*	34*
C=CCn1cccc(C(=O)Nc2ccc(OC)c(Cl)c2)c1=O	-16%	-3%	54*	24*
Cc1cc(SCNC(=O)c2ccccc2)ncn1	14µM*	.	-9	2
N#CC1=C(N)N(c2ccc(F)cc2)C2=C(C1c1ccc(O)cc1)S(=O)(=O)CC2 (stereo not given)	1.8µM*	-1%	9	-4
Cc1ccccc1C(=O)O/N=C(\N)c1ccccc1	1%	11µM*	28	21*
O=C(N/N=C/c1c(Cl)cccc1Cl)c1ccc(-n2cnnn2)cc1	-5%	8%	.	.
O=C(COC(=O)c1ccc(N2CCCC2=O)cc1)Nc1ccccc1	1%	-12%	.	.
COc1cccc(OCc2cc(/C=N/NC(=O)c3ccn[nH]3)ccc2OC)c1	-22%	13%	71*	50*
O=C(CSc1nc2ccccc2s1)NCCOc1ccccc1	-22%	25%	17	15*
NC(=O)c1ccsc1NC(=O)COC(=O)Cc1ccccc1	-16%	?	.	.
O=C(CSc1nnc2ccccn12)NNC(=O)c1ccc(Cl)cc1	7%	-3%	-4	-3
O=C(/C=C/c1cccc([N+](=O)[O-])c1)N1CCN(c2ccccn2)CC1	-11%	-10%	-7	-2
Cc1c(NC(=O)c2ccccc2N)cccc1C(=O)O	0%	?	46*	25*
COc1ccccc1CCn1cnc(Cc2cccc(F)c2)c1C(C)C	.	22µM*	.	.
COc1ccc2[nH]c3c(N4CCc5ccccc5C4)ncnc3c2c1	13%	25µM*	13	28*
Cc1ccc2ncnc(NCCC(=O)O)c2c1	2%	11%	18	-2
O=C(NCC1CCCO1)c1cc2ccccc2[nH]1 (stereo not given)	-26%	19%	121*	15*
CCOC(=O)c1cc2c(=O)c3cc(C)ccc3oc2nc1C	-1%	-2%	52*	40*
CC(C)CCNC(=O)C12CN(Cc3ccccc3)CC1C(c1ccc([N+](=O)[O-])cc1)=NO2 (stereo not given)	-5%	-5%	-3	4
COc1ccc(OC)c(Nc2cc(C(=O)NCCCN3CCOCC3)c3ccccc3n2)c1	-17%	-19%	-10	-1
CC(C)Oc1ccc(C(=O)NC2CCCCC2)cc1	-4%	39%	65	47*
CCC(Oc1ccccc1)C(=O)Nc1cc(-c2ccccc2OC)nn1-c1ccccc1 (stereo not given)	6%	-20%	.	.
SMILES	Sm TGR inh	FMDV antiviral	Shiga toxin inh	CHX counter
Cc1cccc(CNC(=O)c2cnc3sc(N4CCCCCC4)nn3c2=O)c1	19%	-1%	.	.
Fc1ccc(-c2nc3c(Cl)cc(C(F)(F)F)cn3c2Cc2ccccc2)cc1	.	4%	.	.
COC(=O)c1cccc(Nc2c(-c3cc(Br)ccc3O)nc3nc[nH]n23)c1	-28%	-4%	.	.
O=C(N/N=C/c1cc(Br)ccc1O)Nc1ccccc1	-12%	46%	76*	-2
CC(=O)n1cc(Nc2ccc([N+](=O)[O-])cc2)c2ccccc21	0%	-28%	79	15
CCCn1nc(C(=O)Nc2ccc3nc(N4CCOCC4)sc3c2)ccc1=O	-7%	13µM*	.	.
CCCCn1cnc2c(cnn2-c2ccc(Cl)cc2)c1=O	2%	-6%	18	11*
COc1ccc(-c2cc(C(=O)N(C)Cc3cccc(OC)c3OC)c3ccccc3n2)cc1OC	-6%	14%	-7	0
CCOc1ccc2c(O)csc2c1	1%	-16%	17	15
CCc1ccccc1-n1nnc(-c2ccccc2)n1	-7%	-15%	4	0
Cc1cccc(NC(=O)N2CCc3c(sc4c3CCCC4)C2c2ccc(F)cc2)c1 (stereo not given)	0%	-11%	.	.
CCc1cccc(NC(=O)c2sc3nc4n(c(=O)c3c2C)CCC4)c1	1%	17%	73*	28*
CC1CCc2sc(C(=O)NNC(=S)NC3CC3)cc2C1 (stereo not given)	-1%	39%	24	21*
COc1ccc(C(=O)N2c3ccccc3C(C)(c3ccc(Cl)cc3)CC2(C)C)cc1 (stereo not given)	0%	-7%	.	.
O=C(OCC(=O)N1CCCCCC1)c1cccs1	-4%	13%	84*	38*
COc1ccc(CCN(C)C(=O)c2cc(-c3ccccc3)nc3ccc(C)cc23)cc1OC	-15%	18%	65*	26
COc1cccc(OCc2cc(C(=O)N3CCN(c4ccccc4OC)CC3)no2)c1	?	33%	70*	29*
Cc1ccc(N/N=C2/CCCNC2=O)cc1	32µM*	17%	40	11
Cc1ccc(/C=N/n2cnc3sc(-c4ccccc4)cc3c2=O)o1	-6%	-8%	47*	24*
NC(=O)CSc1nnc(NC(=O)C23CC4CC(CC(C4)C2)C3)s1	-15%	18%	23	36*
Cc1cccc(CNC(=O)c2cnn(-c3nccc(-c4ccccc4C(F)(F)F)n3)c2C)n1	.	-10%	.	.
CCCCN(C)CCNC(=O)c1cc(=O)[nH]c2ccc(S(=O)(=O)N3CCCCCC3)cc12	1%	-11%	.	.
CCCCn1c(=O)[nH]c(=O)c2c1nc(-c1ccc3ccccc3c1)n2CC	5%	-21%	-14	1
CCN1C(=O)N/C(=C/c2ccc(Sc3ccc(C)cc3)o2)C1=O	?	?	-6	3
CC(Sc1nncs1)C(=O)Nc1ccc2c(c1)OCCO2 (stereo not given)	4%	24%	.	.
SMILES	Sm TGR inh	FMDV antiviral	Shiga toxin inh	CHX counter
COc1cccc(OC)c1OCc1cc(C2C3CCCC=C3C(C#N)=C(N)C2(C#N)C#N)c(C)cc1C (stereo not given)	40µM*	?	-3	5
Cc1ccc(S(=O)(=O)C2CS(=O)(=O)CC2O)cc1 (stereo not given)	-2%	.	12	-6
CCCN1CCN(CCCNC(=O)Cn2c(-c3cccs3)cc3ccccc32)CC1	-14%	-11%	.	.
Cc1cccc(N2CCN(C(=O)CN3C(=O)COc4ccc(S(=O)(=O)N5CCCC5)cc43)CC2)c1C	2%	-21%	.	.
CC(=O)c1ccc(/C=C/c2nc3ccccc3n2C)o1	3.5µM*	12%	61*	38*
COc1c(N2C[C@@H]3CCCN[C@H]3C2)c(F)cc2c(=O)c(C(=O)O)cn(C3CC3)c12	.	3%	.	.
O=[N+]([O-])c1ccc(CNc2ccc(F)cc2)s1	-18%	?	-10	-1
Cc1ccc(OCc2cc(C(=O)Nc3ccccc3)oc2C)cc1	8%	28%	85*	51*
CCC(=O)N1c2ccccc2CC1C(=O)NCCc1cc(OC)c(OC)c(OC)c1 (stereo not given)	-8%	0%	.	.
O=C(CSc1nnc(Cc2cccs2)n1Cc1ccco1)Nc1ccc(Br)cc1	20µM*	13%	-2	5
COc1ccccc1OCc1nc(C#N)c(NCc2ccco2)o1	40µM*	7%	15	8
O=C(CC(=O)c1ccccc1O)c1cccc(F)c1	5%	11%	56*	34*
Cc1cc(NC(=O)CCSc2ccccc2)no1	8%	9%	36*	24*
CCc1cc(C(=O)NC(C)c2ccccc2)no1 (stereo not given)	0%	36%	.	.
